Reference: the supplement of paper PMC11732987, “Enantioselective OTUD7B fragment discovery through chemoproteomics screening and high-throughput optimisation” (Communications Chemistry, 2025)

How the values were obtained:
Assay in all cases: log2 ratio of Biotin-Ahx-Ub-VS probe labelling (fragment/DMSO); higher = less target engagement (more negative = stronger competition), active = hit call of the paper (q ≤ 0.05, log2 ratio ≤ -1)
Details in all cases: compound concentration: 200 uM; treatment time: 3 h
USP19 = target: T1, USP19 (UniProt O94966)
T1 sequence (whole entry): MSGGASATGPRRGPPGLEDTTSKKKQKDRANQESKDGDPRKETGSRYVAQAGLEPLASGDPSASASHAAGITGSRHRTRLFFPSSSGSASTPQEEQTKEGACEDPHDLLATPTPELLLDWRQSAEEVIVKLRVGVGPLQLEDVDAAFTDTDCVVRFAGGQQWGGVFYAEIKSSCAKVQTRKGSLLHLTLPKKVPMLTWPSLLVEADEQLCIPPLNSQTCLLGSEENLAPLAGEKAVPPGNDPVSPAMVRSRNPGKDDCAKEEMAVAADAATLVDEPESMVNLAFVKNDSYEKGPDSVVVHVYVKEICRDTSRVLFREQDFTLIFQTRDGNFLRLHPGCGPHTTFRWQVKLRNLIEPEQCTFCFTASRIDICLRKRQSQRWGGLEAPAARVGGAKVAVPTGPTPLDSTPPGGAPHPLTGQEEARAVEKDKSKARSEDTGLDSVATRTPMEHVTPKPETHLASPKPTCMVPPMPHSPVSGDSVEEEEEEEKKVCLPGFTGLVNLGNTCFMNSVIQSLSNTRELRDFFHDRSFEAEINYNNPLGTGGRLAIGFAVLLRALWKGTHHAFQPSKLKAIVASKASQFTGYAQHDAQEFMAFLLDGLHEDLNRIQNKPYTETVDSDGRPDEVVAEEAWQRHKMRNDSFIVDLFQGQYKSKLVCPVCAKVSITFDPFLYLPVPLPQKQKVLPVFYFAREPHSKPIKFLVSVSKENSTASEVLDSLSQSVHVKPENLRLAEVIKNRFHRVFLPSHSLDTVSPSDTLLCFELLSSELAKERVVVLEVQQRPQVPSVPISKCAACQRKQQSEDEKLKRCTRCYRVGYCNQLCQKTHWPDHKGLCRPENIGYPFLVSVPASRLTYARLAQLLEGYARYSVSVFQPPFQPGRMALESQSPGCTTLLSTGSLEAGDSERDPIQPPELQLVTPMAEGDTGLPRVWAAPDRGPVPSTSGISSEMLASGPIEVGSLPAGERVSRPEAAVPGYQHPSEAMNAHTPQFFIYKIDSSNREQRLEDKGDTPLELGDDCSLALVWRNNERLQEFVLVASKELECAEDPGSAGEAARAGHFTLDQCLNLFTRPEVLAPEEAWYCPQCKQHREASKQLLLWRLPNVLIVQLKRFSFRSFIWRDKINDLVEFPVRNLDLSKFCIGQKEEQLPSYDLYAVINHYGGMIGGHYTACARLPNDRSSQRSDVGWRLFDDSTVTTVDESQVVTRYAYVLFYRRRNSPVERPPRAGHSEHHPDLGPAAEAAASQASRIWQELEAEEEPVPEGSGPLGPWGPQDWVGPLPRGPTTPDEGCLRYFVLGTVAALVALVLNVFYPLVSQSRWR
Outline: (§1)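 Triplicate samples of HEK293T lysate, 495 µg each, received fragment at 200 µM or vehicle for 3 h, followed by Biotin-Ahx-Ub-VS (0.5 µM final) for 1 h. After NeutrAvidin enrichment of labelled DUBs and LysC/trypsin digestion, peptides were run by diaPASEF LC-MS/MS. The values are average log2 fragment/vehicle ratios from global-median-normalised Spectronaut label-free quantities, tested by unpaired t-test on proteins having ≥2 unique peptides.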

USP24 = USP24 (UniProt Q9UPU5)
USP24, sequence (Q9UPU5 whole entry): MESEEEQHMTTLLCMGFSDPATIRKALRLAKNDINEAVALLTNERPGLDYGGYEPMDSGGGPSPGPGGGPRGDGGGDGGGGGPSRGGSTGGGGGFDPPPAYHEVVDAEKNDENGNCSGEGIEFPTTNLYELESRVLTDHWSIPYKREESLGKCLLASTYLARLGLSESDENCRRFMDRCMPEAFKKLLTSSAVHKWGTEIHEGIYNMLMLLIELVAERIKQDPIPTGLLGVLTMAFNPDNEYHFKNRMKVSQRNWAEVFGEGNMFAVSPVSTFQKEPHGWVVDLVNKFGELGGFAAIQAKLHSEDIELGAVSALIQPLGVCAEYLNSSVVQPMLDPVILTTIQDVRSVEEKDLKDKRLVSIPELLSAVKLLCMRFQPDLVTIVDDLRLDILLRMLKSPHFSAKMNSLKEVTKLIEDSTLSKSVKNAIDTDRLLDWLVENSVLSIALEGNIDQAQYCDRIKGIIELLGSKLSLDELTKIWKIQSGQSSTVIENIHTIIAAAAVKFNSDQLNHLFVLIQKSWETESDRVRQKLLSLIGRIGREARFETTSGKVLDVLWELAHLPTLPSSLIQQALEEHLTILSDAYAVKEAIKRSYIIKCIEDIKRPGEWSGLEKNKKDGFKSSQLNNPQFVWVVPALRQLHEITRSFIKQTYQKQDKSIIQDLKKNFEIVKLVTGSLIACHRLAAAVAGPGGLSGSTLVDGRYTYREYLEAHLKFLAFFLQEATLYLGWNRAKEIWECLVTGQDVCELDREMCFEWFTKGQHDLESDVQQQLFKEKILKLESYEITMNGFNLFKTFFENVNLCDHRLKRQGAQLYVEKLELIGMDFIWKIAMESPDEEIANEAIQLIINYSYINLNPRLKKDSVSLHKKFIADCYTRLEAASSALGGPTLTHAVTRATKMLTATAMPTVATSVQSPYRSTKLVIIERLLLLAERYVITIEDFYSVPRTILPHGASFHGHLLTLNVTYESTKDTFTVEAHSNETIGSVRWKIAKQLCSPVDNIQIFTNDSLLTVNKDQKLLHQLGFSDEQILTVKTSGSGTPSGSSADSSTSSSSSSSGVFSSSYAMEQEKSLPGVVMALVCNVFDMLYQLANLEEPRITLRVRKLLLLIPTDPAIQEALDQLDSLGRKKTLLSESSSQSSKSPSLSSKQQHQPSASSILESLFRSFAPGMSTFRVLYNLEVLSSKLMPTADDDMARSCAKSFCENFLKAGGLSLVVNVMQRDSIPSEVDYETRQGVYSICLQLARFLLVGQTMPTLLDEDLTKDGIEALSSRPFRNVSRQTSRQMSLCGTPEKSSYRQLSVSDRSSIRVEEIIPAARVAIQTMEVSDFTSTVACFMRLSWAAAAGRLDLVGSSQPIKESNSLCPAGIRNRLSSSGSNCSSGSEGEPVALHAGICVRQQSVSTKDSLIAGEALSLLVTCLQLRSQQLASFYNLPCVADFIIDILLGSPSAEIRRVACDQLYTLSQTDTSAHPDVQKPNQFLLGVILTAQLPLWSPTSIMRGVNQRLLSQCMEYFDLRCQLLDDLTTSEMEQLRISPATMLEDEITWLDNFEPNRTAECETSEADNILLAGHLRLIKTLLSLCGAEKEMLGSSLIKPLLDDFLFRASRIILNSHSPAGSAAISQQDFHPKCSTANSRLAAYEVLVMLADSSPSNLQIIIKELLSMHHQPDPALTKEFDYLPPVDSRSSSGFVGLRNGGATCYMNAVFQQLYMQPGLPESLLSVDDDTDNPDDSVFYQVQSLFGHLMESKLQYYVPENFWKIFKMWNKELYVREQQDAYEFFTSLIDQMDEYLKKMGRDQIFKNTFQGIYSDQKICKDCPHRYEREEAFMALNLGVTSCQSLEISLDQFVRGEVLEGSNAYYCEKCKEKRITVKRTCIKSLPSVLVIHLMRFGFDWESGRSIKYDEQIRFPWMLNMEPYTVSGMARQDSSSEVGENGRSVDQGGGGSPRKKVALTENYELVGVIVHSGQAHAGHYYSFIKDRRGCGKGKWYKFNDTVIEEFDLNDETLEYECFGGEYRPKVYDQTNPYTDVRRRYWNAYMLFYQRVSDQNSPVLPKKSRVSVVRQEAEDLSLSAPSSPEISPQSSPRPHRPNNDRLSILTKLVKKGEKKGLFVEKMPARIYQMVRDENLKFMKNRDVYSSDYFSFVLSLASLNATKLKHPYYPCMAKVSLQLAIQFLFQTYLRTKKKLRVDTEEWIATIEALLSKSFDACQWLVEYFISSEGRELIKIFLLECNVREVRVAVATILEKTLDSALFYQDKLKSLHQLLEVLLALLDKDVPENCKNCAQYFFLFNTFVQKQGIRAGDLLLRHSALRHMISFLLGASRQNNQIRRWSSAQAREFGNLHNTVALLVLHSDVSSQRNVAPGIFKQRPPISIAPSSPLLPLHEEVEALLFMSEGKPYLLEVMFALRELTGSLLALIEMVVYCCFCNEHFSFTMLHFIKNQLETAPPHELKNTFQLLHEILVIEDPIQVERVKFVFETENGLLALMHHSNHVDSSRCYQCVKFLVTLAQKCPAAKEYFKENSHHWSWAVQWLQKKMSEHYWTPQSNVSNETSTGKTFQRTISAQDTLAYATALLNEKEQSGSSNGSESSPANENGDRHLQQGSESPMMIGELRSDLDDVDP
Outline: as §1

USP25 = target: T2, USP25 (UniProt Q9UHP3)
T2 sequence (whole entry): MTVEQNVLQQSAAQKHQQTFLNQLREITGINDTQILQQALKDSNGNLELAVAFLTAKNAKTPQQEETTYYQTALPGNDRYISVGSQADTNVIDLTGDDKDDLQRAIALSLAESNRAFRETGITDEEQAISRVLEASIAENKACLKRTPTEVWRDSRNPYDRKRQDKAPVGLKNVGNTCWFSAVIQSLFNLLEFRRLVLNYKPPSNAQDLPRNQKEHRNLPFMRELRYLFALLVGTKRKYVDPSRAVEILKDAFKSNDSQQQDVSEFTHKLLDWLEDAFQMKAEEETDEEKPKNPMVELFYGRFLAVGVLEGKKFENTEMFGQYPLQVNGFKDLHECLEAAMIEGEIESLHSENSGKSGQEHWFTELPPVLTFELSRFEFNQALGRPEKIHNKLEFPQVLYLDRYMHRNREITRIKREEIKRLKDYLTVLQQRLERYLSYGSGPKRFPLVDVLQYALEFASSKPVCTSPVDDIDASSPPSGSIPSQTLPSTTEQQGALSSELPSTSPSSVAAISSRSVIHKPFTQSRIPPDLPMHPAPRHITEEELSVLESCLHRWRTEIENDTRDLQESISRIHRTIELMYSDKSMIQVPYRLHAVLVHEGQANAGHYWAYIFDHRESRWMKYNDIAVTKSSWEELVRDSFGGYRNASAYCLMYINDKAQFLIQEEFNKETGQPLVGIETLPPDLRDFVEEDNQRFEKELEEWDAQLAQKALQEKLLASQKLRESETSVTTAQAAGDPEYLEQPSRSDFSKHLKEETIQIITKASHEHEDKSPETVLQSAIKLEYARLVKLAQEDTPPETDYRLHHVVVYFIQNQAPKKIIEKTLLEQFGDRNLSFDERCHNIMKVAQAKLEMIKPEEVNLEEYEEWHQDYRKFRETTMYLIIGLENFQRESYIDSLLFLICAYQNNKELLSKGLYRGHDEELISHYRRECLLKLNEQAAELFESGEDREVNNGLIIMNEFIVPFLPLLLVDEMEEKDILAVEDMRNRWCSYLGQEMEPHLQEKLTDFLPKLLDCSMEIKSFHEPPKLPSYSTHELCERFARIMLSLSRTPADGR
Outline: as §1

USP28 = target: T3, USP28 (UniProt Q96RU2)
T3 sequence (whole entry): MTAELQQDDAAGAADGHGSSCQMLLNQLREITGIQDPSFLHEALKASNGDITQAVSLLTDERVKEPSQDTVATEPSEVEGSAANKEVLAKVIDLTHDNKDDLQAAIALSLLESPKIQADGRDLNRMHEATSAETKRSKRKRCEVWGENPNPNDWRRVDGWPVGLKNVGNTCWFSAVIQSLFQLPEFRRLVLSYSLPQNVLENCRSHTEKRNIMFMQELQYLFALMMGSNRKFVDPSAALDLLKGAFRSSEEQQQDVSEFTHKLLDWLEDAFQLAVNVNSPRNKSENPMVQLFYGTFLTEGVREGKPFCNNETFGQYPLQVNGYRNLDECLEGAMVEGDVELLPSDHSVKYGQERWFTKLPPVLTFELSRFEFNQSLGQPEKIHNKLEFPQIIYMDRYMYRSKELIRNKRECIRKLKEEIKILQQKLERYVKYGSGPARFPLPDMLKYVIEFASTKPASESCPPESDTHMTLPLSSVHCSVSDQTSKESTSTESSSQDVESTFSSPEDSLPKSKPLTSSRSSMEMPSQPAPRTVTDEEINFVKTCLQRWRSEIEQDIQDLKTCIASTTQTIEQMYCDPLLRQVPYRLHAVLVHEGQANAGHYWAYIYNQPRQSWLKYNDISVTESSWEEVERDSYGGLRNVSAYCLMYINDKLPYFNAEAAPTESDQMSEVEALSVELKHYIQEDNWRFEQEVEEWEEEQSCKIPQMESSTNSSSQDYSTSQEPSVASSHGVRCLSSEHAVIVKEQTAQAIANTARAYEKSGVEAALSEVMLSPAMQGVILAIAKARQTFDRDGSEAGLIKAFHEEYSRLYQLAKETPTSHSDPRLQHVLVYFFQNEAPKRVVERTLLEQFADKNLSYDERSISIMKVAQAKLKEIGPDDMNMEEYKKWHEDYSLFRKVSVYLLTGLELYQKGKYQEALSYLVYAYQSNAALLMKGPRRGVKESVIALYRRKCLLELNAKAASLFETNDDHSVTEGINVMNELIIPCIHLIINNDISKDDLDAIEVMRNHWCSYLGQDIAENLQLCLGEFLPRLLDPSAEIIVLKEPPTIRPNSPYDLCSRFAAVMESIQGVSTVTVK
Outline: as §1

Measured: log2 ratio of Biotin-Ahx-Ub-VS probe labelling

Cl.Cn1ncc2c1CC(NC(=O)CCl)CC2 (centres undefined)
inactive: USP19 0.0381 | USP24 0.0406 | USP25 -0.321 | USP28 -0.758
